# Hit rate of the full screen: of about 310,000 compounds, about 11,000 (3.5%) were called active. Not shown: some 4% with an inconclusive outcome. The sample holds actives, similar compounds and a random draw of the others, so the mix is not that of the screen. Unmarked numbers belong to inactive results. Calls follow the shape of the dose curve; as a rule, active = well fitted inhibition curve with a large enough effect; inconclusive = small, poorly fitted or top-dose-only effect, or another doubt; inactive = no such curve, though single readings can be large or run the other way. Non-standard residues stand in square brackets, D forms with d. Residues, ends and D or L forms follow the SMILES beside them. Groups on a side chain read outwards from the residue. *: point of attachment. X1 = CCC(C)C(N)C1=NC(C(=O)*)CS1; Orn = NCCC[CH](N)C(=O)O
# Biological target: 4'-phosphopantetheinyl transferase ffp (Bacillus subtilis) (UniProt Q9F4F7)
# Assay: qHTS Assay for Inhibitors of Bacillus subtilis Sfp phosphopantetheinyl transferase (PPTase);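 also: the enzyme is Sfp with the accession as filed and its product quenches rhodamine fluorescence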;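 as to largest response in the series, negative = inhibition: 0% = enzyme reaction without inhibitor and -100% = no enzyme wells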
# Settings: Biochemical Sfp PPTase activity
# Procedure, shortened: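 Buffer: 50 mM Hepes-Na pH 7.6, 10 mM MgCl2, 0.01% Nonidet P-40, 0.01% BSA. Enzyme 15 nM, pre-exposed to compound 15 min; substrates then added and fluorescence change tracked over 30 min.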
# Potency is read from the fitted curve at half-maximal effect.
Compound,"largest response in the series, negative = inhibition [%]",Potency
O=C(CNC(=O)C1COc2ccccc2O1)N/N=C/c1cc(Br)c(O)c(Br)c1 (centres undefined),1.24,
CCN(CC)S(=O)(=O)c1ccc(N2CCN(C)CC2)c(NC(=O)Nc2ccccc2F)c1,9.85,
O=C(CC1Nc2ccccc2NC1=O)Nc1ccccc1NC(=O)CC1Nc2ccccc2NC1=O (centres undefined),-13.5,
Cc1cc(C)cc(NC(=O)C2CCN(c3nc(C)cc(C)n3)CC2)c1,9.84,
O=C(c1ccncc1)N1CCC2(CCCN(C(c3ccccc3)c3ccccc3)C2)CC1,-0.961,
COC(=O)c1c(-c2ccc(C)cc2)csc1N,,44.7 µM (active)
Cc1ccc(NC(=O)CSc2nnc(-c3cnccn3)n2Cc2ccco2)cc1C,-38.6,
COc1ccc(NC(=O)C2C3CCC(O3)C2C(=O)O)cc1OC (centres undefined),-8.26,
CCOc1ccccc1Nc1ccc2nonc2c1[N+](=O)[O-],1.09,
COC(=O)[C@@H]1CC2=CC(=O)CC[C@]2(C)[C@@]23O[C@@H]2C[C@@]2(C)[C@@H](CC[C@@]24CCC(=O)O4)[C@H]13,10,
CCN(CC(=O)Nc1cccc(S(N)(=O)=O)c1)Cc1nc2ccccc2c(=O)[nH]1,,50.1 µM (active)
O=C(CC1SC(=Nc2ccccc2)N(Cc2ccccn2)C1=O)Nc1cccc(Cl)c1 (centres undefined),,44.7 µM (active)
COC(=O)c1ccc(CN2C(=O)NC(c3ccccc3)(c3ccccc3)C2=O)o1,23.7,
N#Cc1ccccc1NC(=O)c1ccc2c(c1)OCO2,20.2,
O=C(c1ccccc1F)N(Cc1ccccc1)Cc1ccccc1,9.85,
C/C(=N\Nc1ccc(S(N)(=O)=O)cc1[N+](=O)[O-])c1cccs1,0.687,
Cc1cccc(C)c1NC(=O)C1CCCN1C(=O)OC(C)(C)C (centres undefined),0.244,
CCC(CC)c1nnc(NC(=O)/C=C/c2ccco2)s1,,56.2 µM (active)
COc1ccc(-c2cc(C(=O)NC(Cc3c[nH]c4ccccc34)C(=O)O)c(C)o2)cc1OC (centres undefined),,35.5 µM (active)
COc1ccccc1NC(=O)CSc1nc2sc(C)c(C)c2c(=O)n1Cc1ccco1,,20 µM (active)
N#Cc1cc([N+](=O)[O-])ccc1NCC1CCCO1 (centres undefined),13.1,
CSc1ncccc1C(=O)NC1CCCCCC1,8.17,
CC1CCC(NS(=O)(=O)c2ccc3c(c2)n(C)c(=O)c(=O)n3C)CC1 (centres undefined),8.22,

Compound,"largest response in the series, negative = inhibition [%]",Potency
Cc1ccc(-c2ncc(Cl)cc2-c2ccc(S(C)(=O)=O)cc2)cn1,13.6,
COC(=O)c1[nH]c2ccccc2c1NC(=O)CN1CCCc2ccccc21,,39.8 µM (active)
CCN(CC)CCN1C(=O)C(=O)/C(=C(/O)c2ccc(OC)c(OC)c2)C1c1ccccn1 (centres undefined),,56.2 µM (active)
CN(C)S(=O)(=O)c1cccc(-c2nn(-c3ccccc3)cc2/C=C2\SC(=S)N(CC(=O)O)C2=O)c1,,56.2 µM (active)
CC(CN1CCOCC1)OC(=O)c1ccc(C(C)(C)C)cc1 (centres undefined),-0.906,
CC(=O)c1cccc(NC(=O)COc2ccc(S(=O)(=O)N3CCOCC3)cc2)c1,14.4,
COc1cccc(NC(=O)c2nn(C34CC5CC(CC(C5)C3)C4)cc2[N+](=O)[O-])c1,11.6,
CCOC(=O)c1c(C)nc(-c2ccccc2)nc1NC(=O)C(C)C,-3.48,
CCCCc1nc(SCC(=O)Nc2nnc(C(C)C)s2)n[nH]1,2.56,
Cc1ccc2nc3c(cc(C(=O)NCCc4ccccc4)c(=N)n3CC3CCCO3)c(=O)n2c1 (centres undefined),21.3,
CCC(C)C(N)C1=NC(C(=O)NC(CC(C)C)C(=O)NC(CCC(=O)O)C(=O)NC(C(=O)NCCCCC2NC(=O)C(CC(N)=O)NC(=O)C(CC(=O)O)NC(=O)C(Cc3cnc[nH]3)NC(=O)C(Cc3ccccc3)NC(=O)C(C(C)CC)NC(=O)C(CCCN)NC2=O)C(C)CC)CS1 (stereo not drawn) (cyclo(DNK([Ile-Glu-Leu-X1])[Orn]IFH); configuration not given here),-53.6,
CCOC(=O)C(C)n1cnc2c(nnn2-c2ccc(F)cc2)c1=O (centres undefined),8.12,
Cc1cccc(-c2cc(=O)c3cc(C)ccc3o2)c1,,3.55 µM (active)
O=C(c1ccccc1)N1CCN(c2ccc([N+](=O)[O-])c(NCc3ccco3)c2)CC1,10.8,
CC(C)OCCCNC(=O)CN1C(=O)/C(=C/c2ccccc2F)Oc2ccccc21,-3.78,
CCC(C)c1ccc(NC(=S)N2CCCC2)cc1 (centres undefined),7.33,
Cc1ccc(CN2CCN(Cc3cn(C)nc3-c3ccccc3)CC2CCO)o1 (centres undefined),8.78,
COC(=O)C(CC(=O)Nc1cc(C)ccc1C)Nc1ccccc1OC (centres undefined),28.6,
O=C1[C@H]2[C@H]3[C@H](O)[C@H](O)C/C(=N/OCc4ccccc4)[C@H]3CC[C@@H]2C(=O)N1Cc1ccccc1,-7.38,
CNC(=O)c1sc(NCc2ccccc2OC)nc1C,-19.7,
Cc1cc(Cl)ccc1OCCCC(=O)Nc1cccc(-n2cnnn2)c1,1.31,
Cc1ccc(CNC(=O)C(=O)c2cn(CC(=O)N3CCOCC3)c3ccccc23)cc1,6.58,
CCCCN=C1C([N+](=O)[O-])=CC=C2C1=NC1(CCCCC1)N2O,,28.2 µM (active)

Compound,"largest response in the series, negative = inhibition [%]",Potency
Cc1cc(C)c(S(=O)(=O)c2cc(F)ccc2C)c(=O)[nH]1,27.3,
COc1c(O)c2c(=O)cc(OC)c3c4c(OC)cc(=O)c5c(O)c(OC)c6c(c(c1C[C@@](C)(O)[C@H]6C(C)=O)c23)c54,-14.1,
COc1cc(/C=C2/C(=O)ON=C2C)ccc1OCc1ccccc1F,,56.2 µM (active)
Cn1ncc2c(N3CCCCC3)nc(NCCCO)nc21,14.5,
COC(=O)C1=C(C)N(c2ccc(Br)cc2)C(=O)/C1=C\c1ccco1,-29.4,
O=C(Nc1cccc(-c2nc3ccccc3[nH]2)c1)c1ccc(C(=O)Nc2cccc(-c3nc4ccccc4[nH]3)c2)cc1,-19.4,
CCc1c(C)sc(NC(=O)c2ccc(Br)o2)c1C(=O)OC,-4.91,
CCCCn1c(SCC(=O)NCC2CCCO2)nc2ccc(N3CCOCC3)cc2c1=O (centres undefined),,39.8 µM (active)
CCn1cc(C(=O)N2CC(C)CC(C)C2)c(=O)c2cc(S(=O)(=O)N3CCCC3)ccc21 (centres undefined),3.15,
CCCCNC(=O)c1ccccc1NC(=O)C1=C(C)OCCS1,4.87,
O=C(Nc1cc2ccccc2oc1=O)C1CCCCC1,26.6,
Cc1nonc1NC(=O)c1oc2ccccc2c1C,-2.27,
CC(C)[C@H](NC(=O)N1CCn2c1nc1ccccc12)C(=O)NCc1ccc2c(c1)OCO2,20.1,
Cc1ccc(C2NC(C(=O)O)CS2)cc1 (centres undefined),,70.8 µM (active)
CCOC(=O)CNc1nc(Cl)nc(Nc2ccc(OC)cc2OC)n1,11.3,
COc1ccccc1NC(=O)c1ccc2nc(N3C(=O)CCC3=O)sc2c1,10.7,
CC(=O)Nc1ccc(S(=O)(=O)N2CCC(C(=O)N[C@@H](Cc3ccccc3)C(=O)O)CC2)cc1,27.7,
NS(=O)(=O)c1ccccc1NC(=O)c1c(O)c2ccccc2[nH]c1=O,-6.41,
COc1cccc(-c2noc(C3CCCN(C(=O)c4ccc(F)cc4)C3)n2)c1 (centres undefined),12.5,
COc1ccccc1N1CCN(C(=O)c2ccc(NC3=NC4CS(=O)(=O)CC4S3)cc2)CC1 (centres undefined),11.2,
CCCOc1cccc(C(=O)NCCCNC(=O)c2cccnc2)c1,1.7,
CC/C=C/C(=O)N1CC2(CC(c3cccc(NC(=O)CC)c3)=NO2)C[C@H]1C(N)=O (some centres undefined),-8.44,
C[C@H](NC(=O)C1CC(=O)N(c2ccc3c(c2)OCO3)C1)C(=O)NCc1ccco1 (some centres undefined),4.65,

Compound,"largest response in the series, negative = inhibition [%]",Potency
CCC(C(=O)NCCC(C)C)N(Cc1ccccc1Cl)C(=O)c1snc(C(N)=O)c1N (centres undefined),7.3,
Cc1cccn2c(=O)c(C=O)c(Nc3ccc(S(N)(=O)=O)cc3)nc12,12.7,
Cc1ccc(S(=O)(=O)NCC2CCC(C(=O)N3CCOCC3)CC2)cc1 (centres undefined),10,
O=[N+]([O-])c1cccc(S(=O)(=O)NCc2ccccn2)c1,1.73,
Cc1cc(-c2n[nH]c(=S)n2/N=C/C(Br)=C/c2ccccc2)n[nH]1,,39.8 µM (active)
COc1ccc(CNC(=O)c2nnn(CC(=O)Nc3cc(C)cc(C)c3)c2N)cc1,-8.71,
CC1CC(C)CN(C(=O)CCNC(=O)Cn2cnc3ccccc3c2=O)C1 (centres undefined),-7.35,
CCOc1ccc(N2C(=O)CN(c3cccc4ccccc34)C2=S)cc1,11.1,
Cc1ccc(OCC(=O)Nc2ccccc2C(=O)NC2CC2)cc1C,-9.75,
COC(=O)C1CCN(C(=O)c2ccc3oc(Cc4ccc(Cl)cc4)nc3c2)CC1,16.5,
Cn1c(SCC(=O)c2ccc(F)cc2)nnc1-c1ccccn1,-4.04,
O=C(N/N=C\c1cc(Br)c(Br)o1)C1COc2ccccc2O1 (centres undefined),,39.8 µM (active)
N#Cc1nc(-c2ccc(OCc3ccccc3)cc2)oc1NCCCN1CCOCC1,,44.7 µM (active)
O=C1N/C(=C/c2cccn2-c2ccccc2)C(=O)N1c1cccc(Cl)c1,12.7,
O=C(CN1C(=O)/C(=C\c2ccccc2F)SC1=S)Nc1nc2ccccc2s1,5.28,
Cc1ccc(OCc2nc3ccccc3n2C)cc1,16.9,
COc1ccc2nc(SCc3ccccc3)nc(C)c2c1,-4.22,
CC1(C)C(C=C(Cl)Cl)C1C(=O)NC(O)C(=O)c1ccccc1 (centres undefined),3.88,
COCc1c(C(=O)N/N=C/C2CC=CCC2)nnn1-c1nonc1N (centres undefined),-0.608,
Cc1cc(=O)[nH]c(=S)[nH]1,,31.6 µM (active)
